Test results from publication PMC4336329 (PLoS ONE, 2015).
Out of some 310,000 compounds screened, about 14,000 (4.5%) showed an effect of 50% or more. The effect is printed as a negative number. This is one part of a sample in which strong results are shown more often than they occur.

What follows are compounds tested against human ether-à-go-go-related gene (hERG) potassium channel (human, UniProt Q12809) (assay: primary screen, population patch clamp on CHO cells stably expressing hERG; higher = less effect of the substance).
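Also: peak tail current of the secondary pulse compared with the same well before compound.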

Chain of human ether-à-go-go-related gene (hERG) potassium channel (Q12809 whole entry, looked up): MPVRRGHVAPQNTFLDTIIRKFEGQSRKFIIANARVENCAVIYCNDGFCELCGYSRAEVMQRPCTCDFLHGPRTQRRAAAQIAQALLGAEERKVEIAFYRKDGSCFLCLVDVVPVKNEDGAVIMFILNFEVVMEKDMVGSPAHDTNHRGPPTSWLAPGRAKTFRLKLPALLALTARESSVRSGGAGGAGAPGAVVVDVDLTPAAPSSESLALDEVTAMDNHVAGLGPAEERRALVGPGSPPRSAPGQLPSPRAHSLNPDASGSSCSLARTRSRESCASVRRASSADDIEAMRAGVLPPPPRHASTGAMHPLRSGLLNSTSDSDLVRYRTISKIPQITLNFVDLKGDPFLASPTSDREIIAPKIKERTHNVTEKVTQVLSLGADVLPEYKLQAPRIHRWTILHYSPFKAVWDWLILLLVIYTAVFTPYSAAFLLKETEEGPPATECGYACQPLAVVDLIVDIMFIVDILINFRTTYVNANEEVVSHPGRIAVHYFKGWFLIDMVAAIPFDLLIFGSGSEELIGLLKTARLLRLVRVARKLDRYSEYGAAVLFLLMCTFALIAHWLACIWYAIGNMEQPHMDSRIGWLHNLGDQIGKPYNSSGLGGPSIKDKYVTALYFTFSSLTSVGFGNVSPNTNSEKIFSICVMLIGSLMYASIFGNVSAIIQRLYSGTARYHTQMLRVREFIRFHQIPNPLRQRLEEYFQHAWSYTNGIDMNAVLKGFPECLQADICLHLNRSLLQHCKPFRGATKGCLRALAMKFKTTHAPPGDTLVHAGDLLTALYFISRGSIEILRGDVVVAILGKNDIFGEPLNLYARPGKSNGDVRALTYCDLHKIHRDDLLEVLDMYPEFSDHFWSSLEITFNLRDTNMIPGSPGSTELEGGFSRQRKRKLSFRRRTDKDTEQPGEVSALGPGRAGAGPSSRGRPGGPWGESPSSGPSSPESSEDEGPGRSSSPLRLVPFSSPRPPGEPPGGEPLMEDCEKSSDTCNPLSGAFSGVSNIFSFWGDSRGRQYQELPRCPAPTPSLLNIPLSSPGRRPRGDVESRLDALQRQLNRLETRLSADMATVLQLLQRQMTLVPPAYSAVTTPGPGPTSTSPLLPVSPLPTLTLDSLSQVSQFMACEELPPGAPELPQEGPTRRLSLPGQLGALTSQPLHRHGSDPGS

SMILES | hERG current change (%, negative = inhibition) at 10uM [%]
Cc1sc2ncnc(N3CCC(C(=O)NNC(=O)COc4ccc(Br)cc4)CC3)c2c1C | -68.5
COc1ccc(N2CCN(CC(O)COCCOc3ccc(Br)cc3)CC2)cc1.Cl (centres unmarked) | -69.1
CCN1CCN(C(=O)C2COc3ccccc3O2)CC1 (centres unmarked) | -7.48
O=C(CCC(=O)N1CCOc2ccccc21)NC1CCN(Cc2ccccc2)CC1 | -51
CC1CCN(C(=S)NCCc2ccccc2)CC1 | -15.2
CC1CC(=O)Nc2ccc([N+](=O)[O-])cc2N1C (centres unmarked) | 7.59
O=C(c1ccco1)N(Cc1ccc(Cl)cc1)C1CCS(=O)(=O)C1 (centres unmarked) | -11.6
CCCn1nnc(NC(=O)COc2ccc(C3CCCCC3)cc2)n1 | -31.1
Cc1cc(OCC(=O)NCc2ccncc2)c2c3c(c(=O)oc2c1)CCC3 | -10.3
Cc1cccc(OCCCCNCc2ccccc2)c1.O=C(O)C(=O)O | -38.1
Cc1nc(NCc2ccc(S(N)(=O)=O)cc2)c2c(C)c(C)sc2n1 | 2.83
CC(c1nnc(Sc2nnnn2-c2ccccc2)n1-c1ccc(F)cc1)N(C)C (centres unmarked) | 3.57
COC(=O)c1ccc(CN2CCC(n3nccc3NC(=O)C3CC3)CC2)cc1 | -55.6
COc1ccc2oc(C(=O)OC(C)C(=O)N3CCC(C)CC3)c(C)c2c1 (centres unmarked) | -5.44
Cc1nn(-c2ccccc2)c(N2CCCC2)c1/C=N/NC(=O)c1cc(-c2ccccc2)nc2ccccc12 | 13.3
Cc1ccc2c(c1)nnn2C1CCN(S(=O)(=O)c2cccc(S(=O)(=O)N(C)C)c2)CC1 | -16.7
Cc1cccn2c(=O)c3cc(C(=O)N4COCC4(C)C)n(Cc4ccccc4)c3nc12 | 1.23
COc1cc2nc(C(C)(C)C)oc(=O)c2cc1OC | 10.6
CSc1ncc(CN2CCCC(C(=O)Nc3ccc(-c4ccco4)cc3)C2)cn1 (centres unmarked) | 11.1
NC(=O)c1ccc[n+](CC(=O)c2cccc([N+](=O)[O-])c2)c1.[Br-] | 16.9
Cc1cccc(NC(=O)CN2CCN(C(=O)CNC(=O)Cc3cccc4ccccc34)CC2)c1C | -57.4
Cc1ccc(-c2csc(NC(=O)c3ccno3)n2)cc1 | 2.72
Cc1cc(Cl)ccc1C(=O)C1CCCN(C2CCSCC2)C1 (centres unmarked) | -74.3
O=C(O)c1c2c(nc3ccc(Cl)cc13)CCC2 | 4.39

SMILES | hERG current change (%, negative = inhibition) at 10uM [%]
CCN(CC(=O)NC1CCS(=O)(=O)C1)S(=O)(=O)c1ccccc1 (centres unmarked) | 7.7
CCc1nc2sc3c(c2c(=O)n1N)CC(C)(C)OC3 | 7.31
Cc1ccccc1-n1ncc2c1CC(C)(C)CC2NC(=O)C1=CC(=O)CC(C)(C)O1 (centres unmarked) | -4.61
O=C(NCCCN1CCCC1=O)C1CCN(S(=O)(=O)c2cccc(Cl)c2Cl)CC1 | -18.7
CCC(=O)c1ccc(OCC(O)CN2CCN(C(c3ccccc3)c3ccccc3)CC2)cc1 (centres unmarked) | -67.2
O=C(NCC(=O)N1CCN(C/C=C/c2ccccc2)CC1)c1ccc(OC(F)F)cc1 | -79.5
COc1ccccc1C1CCN(Cc2ccc(Cl)c(Cl)c2)CC1 | 12.3
OCCCNc1nnc(-c2ccccc2)c2ccccc12 | 2.95
Cc1cc(=O)cc(C)n1-c1ccc(F)cc1F | 0.384
CC(=O)Nc1cccc(NC(=O)c2ccco2)c1 | -4.69
COC(=O)CCN(C(=O)c1cc(OC)c(OC)c(OC)c1)c1ccccn1 | 6.81
COc1ccc(OC)c2[nH]c(C(=O)N3CCC(C(=O)O)CC3)cc12 | 24.6
COC(=O)c1ccc(CSc2nnc(NC(=O)C3CCCO3)s2)cc1 (centres unmarked) | -23.5
COc1cccc(CN2CCCCC2c2cccnc2)c1 (centres unmarked) | 3.01
COc1ccc(N2CC(O)(c3ccc(C)cc3)[N+]3=C2CCCC3)cc1.[Br-] (centres unmarked) | -38.9
COc1ccccc1NC(=O)CC1CCCC1 | 15.4
COc1ccc(C(=O)N2CCN(CCCc3ccccc3)CC2)cc1OC.O=C(O)C(=O)O | -73.3
CN(Cc1ccccc1)S(=O)(=O)c1ccc(OCC(=O)NCc2ccccn2)cc1 | -32.6
O=C(CN1CCc2ccccc2C1)Nc1ccccc1N1CCCCCC1.O=C(O)C(=O)O | -5.79
COc1ccc(CCCc2nnc(SCC(=O)Nc3cc(C)ccc3C)o2)cc1 | 0.676
CCCCc1nc(NCc2ccccc2)c(C#N)c2c1COC(C)(C)C2 | 12.9
O=C(COc1ccccc1)N1CCN(S(=O)(=O)c2ccc(Cl)cc2)CC1 | -2.27
CCCCCCCCS(=O)C1CCS(=O)(=O)C1 (centres unmarked) | 4.04
